# Bioassay records (PubChem)
# Only some compounds are listed: those with a hit (about 12% of all), similar ones and a draw of the others.
# BAZ2B inh: inhibitors of human BAZ2B bromodomain | Q9UIF8 | AlphaScreen BAZ2B-H3K14Ac peptide displacement | Potency, µM (highest dose often 114 µM), for inactives: at the highest dose activity change, negative = inhibition, usual class: inhibitors | 4.4% of 360,000 active | AID 504333; further: on the % scale 0 is the no-effect control and ±100 the full control effect; nearly all actives have a fitted effect of over 60% in size
#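 BAZ2B (50 nM) with biotin-H3(5-23)K14Ac peptide (50 nM) in PBS pH 7.4, 0.01% Tween-20, preformed 30 min, then compound 30 min at room temperature; top concentration 110uM. AlphaScreen streptavidin donor/nickel chelate acceptor beads (10 ug/mL final), 20 min dark, signal read.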
# JMJD2A Tudor inh: JMJD2A Tudor domain (human) inhibition; O75164; AlphaScreen JMJD2A-Tudor / H3K4me3 peptide binding; Potency, µM (series often up to 114 µM), for the others: at the top dose activity change, negative = inhibition, actives largely listed as inhibitors; 4.4% of 390,000 active; AID 504339; further: on the % scale 0 is the no-effect control and ±100 the full control effect; nearly all actives have a fitted effect of over 50% in size
# Sfp inh: Sfp phosphopantetheinyl transferase inhibition; Q9F4F7; Biochemical Sfp PPTase activity, qHTS; Potency, µM, for the others: largest response in the series, negative = inhibition, most hits filed as inhibitors; 3.5% of 310,000 active;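 further: the enzyme is Sfp with the accession as filed and its product quenches rhodamine fluorescence; 0% = enzyme reaction without inhibitor and -100% = no enzyme wells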
#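 Fluorescence-quenching assay with 15 nM Sfp, 5 uM rhodamine-CoA and 12.5 uM BHQ-2-labelled ybbR peptide in pH 7.6 Hepes/MgCl2 buffer. Enzyme was pre-incubated with compound for 15 min at room temperature. Rate was taken from the 30-min fluorescence change (525/598 nm).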
# L3MBTL1 inh: L3MBTL1 (human) inhibition. 0.66% of 230,000 active. Potency, µM (series often up to 57.1 µM), inactives show at the highest dose activity, negative = inhibition, hits mostly inhibitors. AID 485360. Q9Y468. AlphaScreen L3MBTL1–H3K9me1 peptide binding; further: on the % scale 0 is the no-effect control and ±100 the full control effect; nearly all actives have a fitted effect of over 60% in size
#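 AlphaScreen assay: L3MBTL1 (50 nM final) was preincubated 30 min at room temperature with biotinylated H3(1-15)K9me1 peptide (75 nM final), then 30 min with library compounds; streptavidin donor and nickel chelate acceptor beads (10 ug/mL final) added, 30 min dark.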
# HP1b binding inh: HP1-beta chromodomain-methylated histone interaction inhibition; AlphaScreen HP1-beta / biotin-H3K9me3 peptide binding; P83916; AID 540317; Potency, µM (series often up to 114 µM), inactives show at the top dose activity change, negative = inhibition, actives largely listed as inhibitors; 0.56% of 390,000 active; further: nearly all actives have a fitted effect of over 70% in size
# Target sequence (P83916 whole entry, looked up): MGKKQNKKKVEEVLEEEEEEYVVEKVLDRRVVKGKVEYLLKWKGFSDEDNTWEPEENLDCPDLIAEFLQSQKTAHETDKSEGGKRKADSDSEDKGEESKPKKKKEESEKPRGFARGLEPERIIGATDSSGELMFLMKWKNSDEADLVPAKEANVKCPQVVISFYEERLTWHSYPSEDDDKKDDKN
#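 AlphaScreen: HP1-beta (50 nM) preformed 30 min with biotin-H3(1-18)K9me3 peptide (50 nM) in PBS pH 7.4, 0.01% Tween-20. Compound added for 30 min at RT, then streptavidin donor/nickel chelate acceptor beads (10 ug/mL) for 30 min.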
# G9a block: inhibitors of human histone lysine methyltransferase G9a; Q96KQ7; G9a H3K9 monomethylation, AlphaScreen, 2 h; Potency, µM (doses to about 102 µM), for the others: at the highest dose activity, negative = inhibition, hits mostly inhibitors; 8.8% of 350,000 active; AID 504332; further: on the % scale 0 is the no-effect control and ±100 the full control effect; nearly all actives have a fitted effect of over 75% in size
# Target sequence (Q96KQ7 913-1193 limits assumed): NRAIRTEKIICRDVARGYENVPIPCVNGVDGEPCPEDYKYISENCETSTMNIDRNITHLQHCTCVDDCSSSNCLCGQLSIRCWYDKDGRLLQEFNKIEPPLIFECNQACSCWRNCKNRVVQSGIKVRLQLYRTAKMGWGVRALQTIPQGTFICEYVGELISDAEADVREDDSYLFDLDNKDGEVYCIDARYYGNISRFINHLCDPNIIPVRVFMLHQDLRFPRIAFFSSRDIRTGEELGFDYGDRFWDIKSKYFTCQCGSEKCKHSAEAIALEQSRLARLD
#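 Quantitative HTS format: methyltransferase activity on a biotin-tagged H3K9 peptide is measured by AlphaScreen, using a rabbit anti-monomethyl-H3K9 antibody with streptavidin donor and anti-IgG acceptor beads. Final levels are 20 nM enzyme, 500 nM peptide, 20 uM SAM; 2 h RT.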
# * marks the source's active call; other numbers are inactive results; ? = inconclusive; / = not tested or not shown; [ ] = dose if it differs, or a comment. The call rests on the fitted dose curve; in most records, active means well fitted curve in the direction sought with a large enough effect; inconclusive means small, poorly fitted or top-dose-only effect, or another doubt; inactive means no such curve, though single readings can be large; an effect the other way counts as inactive or inconclusive. Potency means the concentration at half of the fitted maximal effect.
SMILES,BAZ2B inh,JMJD2A Tudor inh,Sfp inh,L3MBTL1 inh,HP1b binding inh,G9a block
COc1ccc(CNC(=O)CN(c2ccc(OC)cc2)S(=O)(=O)c2c(C)nn(C)c2C)cc1,-9%,-1%,0%,-4%,11%,-7%
COc1ccccc1-c1nc(C#N)c(N2CC(C)CC(C)C2)o1 (centres undefined),?,-5%,5%,-19%,5%,?
COCCNC(=S)N1CCN(c2nc(-c3ccc(Cl)cc3)cs2)CC1,-31%,32µM*,7%,-1%,6%,?
COc1ccccc1C(CC(N)=O)c1ccco1 (centres undefined),-2%,-16%,0%,0%,10%,0%[12.7 µM]
CCOC(=O)c1[nH]c2ccc(OC)cc2c1NC(=S)N1CCN(c2ccccc2OC)CC1,-39%,?,-4%,-3%,-18%,79µM*
CC1(C)Cc2c(sc3nc(SCC(=O)O)nc(N)c23)CO1,-3%,-13%,25%,-1%,33%,21%
COc1ccc(S(=O)(=O)N2CCN(S(=O)(=O)c3c(F)cccc3F)CC2)cc1,-12%,-18%,/,-13%,/,5%[12.7 µM]
CCOc1ccccc1NC(=O)CSc1ccc2nc(-c3ccccc3)cn2n1,12%,2%,/,/,35%[57 µM],?
O=S(=O)(c1cccc2nsnc12)N1CCNCC1,2%,1%,14%,/,8%,?
S=c1[nH]nc(-c2ccc(Cl)cc2Cl)n1-c1ccc(Cl)cc1,?,-25%,-1%,7%,16%,/
COc1cc(C(=O)NC(=S)NNC(=O)c2ccc3c(c2)OCO3)cc(OC)c1OC,-5%,-13%,10%,/,9%,35µM*
CCN(CC)c1ccc(/C=C2\SC(=O)N(C(C)C)C2=O)o1,?,-35%,7.1µM*,-16%,-11%,7.1µM*
Cc1cccc(OC(C)C(=O)Nc2nc(-c3ccncc3)cs2)c1 (centres undefined),5%,-5%,/,1%,22%,35µM*
COc1ccc(CN2CCN(C(c3ccc(F)cc3)c3ccc(F)cc3)CC2)c(OC)c1OC,/,?,?,/,38%,-42%[59 µM]
CCOc1ccccc1NCc1cc(=O)oc2cc(C)ccc12,-36%,?,5%,/,-15%,45µM*
O=C(COc1ccccc1)N1N=C(c2cccnc2)CC1(O)C(F)(F)F (centres undefined),-17%,-11%,7%,1%,23%,50µM*
O=C(CCN1C(=O)S/C(=C\c2ccccc2)C1=O)NCCCn1ccnc1,-26%,-22%,14%,/,36%,-23%[59 µM]
O=C(COC(=O)CNS(=O)(=O)/C=C/c1ccccc1)Nc1cccc2ccccc12,-22%,1%,-21%,-4%,26%,50µM*
O=C(CSc1nccn1C1CCCC1)Nc1cccc(F)c1,79µM*,-29%,/,/,9%,-16%[59 µM]
CC(=O)Nc1cccc(NC(=O)CSc2nc(C)c(C)c(C)c2C#N)c1,15%,-7%,?,6%[11.4 µM],16%,10µM*
Cc1ccccc1/C=N\NC(=O)c1ccc(Cn2cccn2)o1,1%,56µM*,13%,-2%,-1%,2%[59 µM]
COc1cc(/C=N/NC(=O)c2ccc(NC(=O)C3CC3)cc2)ccc1OC(C)=O,-2%,-12%,?,/,11%,11%
O=S(=O)(c1ccccc1)N1N=C(c2ccc(Cl)cc2)CC1c1ccco1 (centres undefined),0%,-26%,/,-6%,16%,45µM*
CSc1ccccc1NC(=O)COC(=O)CCc1ccccc1,18%,28%,15%,/,54%,25%
Cc1cc(NC(=O)CCS(=O)(=O)c2cc(Br)cc3c2N(C(=O)C2CC2)CC3)ccc1Br,1%,-11%,/,/,-10%,-35%[59 µM]
SMILES,BAZ2B inh,JMJD2A Tudor inh,Sfp inh,L3MBTL1 inh,HP1b binding inh,G9a block
CCN1CCN(C(=S)c2ccc(OCC(=O)NCc3ccccc3)cc2)CC1,-17%,-27%,22µM*,-4%,-15%,10µM*
CCn1c(SCC(=O)NCc2ccccc2)nnc1-c1cccnc1,-9%,-6%,14%,-3%,26%,33%
COc1ccccc1-n1c(SCC(=O)c2ccc(O)cc2O)nc2cc([N+](=O)[O-])ccc21,?,25µM*,1%,-12%,-17%,?
Cc1ccc(C)c(Cn2c3ccccc3c3cnn(CC(=O)NC(C)CCc4ccccc4)c(=O)c32)c1 (centres undefined),60%,-4%,/,/,38%,-5%[59 µM]
Cc1n[nH]c(C)c1S(=O)(=O)N1CCCC(C(=O)O)C1 (centres undefined),/,-19%,/,5%,30%,/
COc1ccc(OCCCN(C)Cc2ccccc2)cc1,?,25µM*,-14%,-4%,?,13µM*
O=C(CSc1nnc(-c2cccnc2)n1Cc1ccccc1)NCc1ccco1,-32%,-31%,-6%,0%,27%,-24%
CC1CCCCC1NC(=O)COC(=O)c1c2c(nc3ccccc13)/C(=C\c1ccco1)CC2 (centres undefined),/,45µM*,/,/,?,/
COc1ccc(C(=O)Nc2cc3c4c(c2)C(C)C(=O)N4CCC3)c(OC)c1 (centres undefined),12%,-15%,/,4%,5%,-35%
NC(=O)c1ccsc1NC(=O)c1ccc([N+](=O)[O-])o1,/,?,/,?,-15%,/
O=C1C2C3CCCC3=C3CCCC3C2C(=O)N1c1ccccc1Cl (centres undefined),/,-17%,/,/,34%,/
Fc1ccccc1NC(=S)Nc1cccnc1,-25%,1%,-1%,-4%,33%,37%[12.7 µM]
CC(=O)c1ccc(N2CCN(C(=O)C3CCN(S(=O)(=O)c4ccc(Br)s4)CC3)CC2)cc1,-1%,-8%,/,/,33%,2%[59 µM]
Cc1cc(C(=O)Nc2ccc(Nc3ccccc3)cc2)ccc1[N+](=O)[O-],-25%,10µM*,20%,-3%[2.29 µM],22µM*,8%[0.501 µM]
COc1ccc(OC)c(CN2CCC(C(=O)N(C)CCc3ccc(OC)c(OC)c3)CC2)c1,23%,22µM*,?,53%,-22%,/
